Screening data (PubChem BioAssay)
The list is not random: actives were taken first. Their share in the collection is about 27%.
Cav32 inh = inhibitors of human Cav3.2 T-type calcium channel | O95180 | Cav3.2-expressing cells, Fluo-4 calcium fluorescence FDSS; active compounds read low | B-score at 10 µM | 100,000 tested, 4% active;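 active = single-dose well whose peak fluorescence ratio is a statistical outlier from its plate by either plate-standardised score or position-corrected B-score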
CYP2C9 inh = inhibitors of human CYP2C9 | P11712 | CYP2C9 Supersomes, luciferin-H conversion, luminescence | inhibition, % at 5 µM | 96,000 tested, 20% active;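 active = blocking of liver enzyme CYP2C9 beyond about 50% at 5 µM, limit read from the data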
CYP2C19 inh = inhibitors of human CYP2C19 | inhibition, % at 5 µM | P33261 | CYP2C19 Supersomes, luciferin-H EGE luminescence, 30 min | 96,000 tested, 21% active;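 active = CYP2C19 inhibition above a set limit at 5 µM in the primary screen, cut at about 50% in these data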;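 note: plate controls were negative control wells for no effect and 2.5 mM tranylcypromine positive control for full effect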
Target sequence (P33261 whole entry, looked up): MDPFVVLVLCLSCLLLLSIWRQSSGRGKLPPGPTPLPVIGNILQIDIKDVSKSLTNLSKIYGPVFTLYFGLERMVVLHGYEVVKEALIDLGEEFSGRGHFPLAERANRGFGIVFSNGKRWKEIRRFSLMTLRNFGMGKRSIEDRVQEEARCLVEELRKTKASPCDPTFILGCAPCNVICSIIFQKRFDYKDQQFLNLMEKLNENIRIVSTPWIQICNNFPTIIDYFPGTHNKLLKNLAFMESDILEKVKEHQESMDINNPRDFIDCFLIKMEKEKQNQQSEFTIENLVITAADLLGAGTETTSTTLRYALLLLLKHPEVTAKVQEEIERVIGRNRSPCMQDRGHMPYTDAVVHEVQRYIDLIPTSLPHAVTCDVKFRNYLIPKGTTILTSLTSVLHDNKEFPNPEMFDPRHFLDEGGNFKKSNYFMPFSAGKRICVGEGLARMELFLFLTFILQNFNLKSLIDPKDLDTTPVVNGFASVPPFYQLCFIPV
CYP2C19 activ = increases human CYP2C19 enzyme activity; activation factor at 5 µM; AID 1025; 96,000 tested, under 10 active; P33261; recombinant CYP2C19, luciferin-H EGE luminescence; active compounds read high; 0 = fully inhibited enzyme, 1 = untreated enzyme;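 active = activation factor of at least 2 at 5 µM in the primary screen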;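 note: 0 = wells with 2.5 mM tranylcypromine and 1 = vehicle-only wells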
CYP2C9 activ = increases human cytochrome P450 2C9 activity; P11712; recombinant CYP2C9, luciferin-H conversion, luminescence; active compounds read high; factor 1 = untreated enzyme, 0 = blocked; activation factor at 5 µM; 96,000 tested, 1.4% active; AID 1024;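 active = activation factor of 2 or more for CYP2C9 at a 5 µM dose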;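 note: 0 = sulfaphenazole-blocked wells and 1 = vehicle-only wells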
* = called active by the depositor; nt = not tested or not shown.

SMILES	Cav32 inh	CYP2C9 inh	CYP2C19 inh	CYP2C19 activ	CYP2C9 activ
COc1ccc(N2CCN(C(=O)CCN3C(=O)c4ccccc4S3(=O)=O)CC2)cc1	0.746	13.7	3.9	1	0.9
COc1ccc(Cl)cc1S(=O)(=O)N1CCN(c2ccc(F)cc2)CC1	-3.66*	-219.6	97.5*	0	3.2*
CCOc1ccc(Cl)cc1S(=O)(=O)n1cnc2cc(C)c(C)cc21	-1.05	58.2*	91.2*	0.1	0.4
CC(=O)c1cc(F)c(N2CCCCCC2)cc1C	0.128	nt	nt	nt	nt
CCCOC(=O)c1ccc(NC(=O)CCOc2ccccc2)cc1	-3.99*	68.4*	46.2	0.5	0.3
CC(=O)OCc1c(C(F)(F)F)nn(C)c1Sc1ccccc1	-1.52	15.8	89.7*	0.1	0.8
COc1cccc(N2CCN(C(c3ccccn3)c3nnnn3C(C)(C)C)CC2)c1 (stereo not given)	0.318	nt	nt	nt	nt
O=C(C1CCN(c2nnnn2-c2ccccc2)CC1)N1CCN(c2ccccc2)CC1	2.44	23.9	17.1	0.8	0.8
O=C(CN(C(=O)CNS(=O)(=O)c1ccccc1)C1CCCC1)NCc1ccco1	-0.325	18.5	46.4	0.5	0.8
O=C(Nc1ccccc1C(=O)Nc1ccc2c(c1)OCO2)c1ccco1	-0.156	97.3*	50.6*	0.5	0
CC(C)C(=O)Nc1cccc(C(=O)Nc2ccccc2C(=O)O)c1	0.158	83.4*	-4.8	1	0.2
CC1CCCC(N2C(=O)NC(NC(=O)c3ccco3)(C(F)(F)F)C2=O)C1C (stereo not given)	-0.408	42.9	63.1*	0.4	0.6
O=C(CSC1=NCCS1)N1CCN(c2ccc(Cl)cc2)CC1	0.267	16.2	62.0*	0.4	0.8
COC(=O)c1ccc(NC(=O)c2ccccc2N(C)S(=O)(=O)c2ccccc2)cc1	nt	14.6	5.5	0.9	0.9
CCOC(=O)CSc1nc(N)c(C(=O)Nc2ccc(N(C)C)cc2)s1	1.26	47.1	65.4*	0.3	0.5
O=C(c1ccc(Cl)cc1)N1CCC(=O)N(C(CO)Cc2ccccc2)CC1 (stereo not given)	0.136	nt	nt	nt	nt
CCCC(c1nnnn1C1CCCCC1)N1CCN(C2CCCC2)CC1 (stereo not given)	-0.041	0.4	71.5*	0.3	1
Cn1c(=O)oc2cc(S(=O)(=O)N3CCCC(C(=O)NCCN4CCOCC4)C3)ccc21 (stereo not given)	nt	3.0	-5.3	1.1	1
O=C1CCCc2ccccc2N1Cc1cccc(Cl)c1	nt	72.5*	83.6*	0.2	0.3
CCOCC(=O)Nc1ccc(S(=O)(=O)N2CCOCC2)cc1	0.0492	11.0	5.9	0.9	0.9
O=C(Nc1ccccc1N1CCN(C(=O)c2ccc(Cl)cc2)CC1)c1ccc(Br)cc1	-3.79	81.8*	65.5*	0.3	0.2
c1ccc(OCc2nnc3sc(-c4cccs4)nn23)cc1	-1.01	58.4*	53.2*	0.5	0.4
CCc1nc(Nc2ccc3c(c2)OCO3)c2oc3ccccc3c2n1	nt	75.0*	51.3*	0.5	0.3
Cn1c(SCc2cc(=O)[nH]c3ccccc23)nnc1-c1ccc(Br)cc1	1.89	18.1	51.4*	0.5	0.8
CCOC(=O)c1c(C)[nH]sc1=S	0.562	14.3	8.1	0.9	0.9
SMILES	Cav32 inh	CYP2C9 inh	CYP2C19 inh	CYP2C19 activ	CYP2C9 activ
CC(NC(=O)c1ccccc1O)c1ccccc1 (stereo not given)	0.00412	29.7	57.8*	0.4	0.7
O=C(CCCCCNc1nc(=S)[nH]c2ccccc12)N1CCN(c2ccccn2)CC1	0.754	62.1*	57.0*	0.4	0.4
Cc1cccc(NC(=O)CSc2nnnn2C)n1	0.461	-17.7	-11.1	1.1	1.2
CCOc1ccc2nc(SCC(=O)c3ccc(C)s3)sc2c1	0.499	11.9	51.3*	0.5	0.9
Cc1ccc(/C=C/c2nnc(-c3cccs3)o2)cc1	-1.41	35.3	18.2	0.8	0.6
Cc1cccc(NC(=O)CSc2nnc([C@@H](N)Cc3ccccc3)o2)c1C	1.73	9.4	69.9*	0.3	0.9
COc1ccc(-c2cc(C(F)(F)F)nc(SCC(=O)Nc3cc(C)on3)n2)cc1OC	-2.48	49.8	-4.4	1	0.5
Cc1nc(SCC(=O)NCc2ccc3c(c2)OCO3)c(C#N)c2c1CCCC2	-3.98*	86.7*	84.3*	0.2	0.1
Cc1cc(C)n(CNc2nc(C(F)(F)F)cs2)n1	-0.326	0.6	16.7	0.8	1
Cc1cccc(N(CC(O)CON=C2c3ccccc3-c3ccccc32)S(C)(=O)=O)c1 (stereo not given)	-0.312	99.2*	98.5*	0	0
COCCOC(=O)c1c(C)oc2ccc(OCc3cc(C(=O)OC)oc3C)cc12	-1.37	55.6*	43.1	0.6	0.4
Cn1c(NCc2cccc(Br)c2)nc2ccccc21	-2.55	31.0	54.4*	0.5	0.7
CCOC(=O)N1CCC(Nc2nc3ccccc3nc2NS(=O)(=O)c2ccc(Cl)cc2)CC1	-3.02	95.0*	18.6	0.8	0.1
CCCCCCOC(=O)c1ccc(OC(=O)c2cccnc2)cc1	0.17	86.4*	71.5*	0.3	0.1
COc1ccc(NC(=O)c2cc(=O)c3ccccc3o2)cn1	-0.333	2.4	9.5	0.9	1
Cc1cc(C(=O)COC(=O)Cn2cnc3c2c(=O)n(C)c(=O)n3C)c(C)n1C	-0.0404	6.7	-5.2	1.1	0.9
COc1ccc(S(=O)(=O)Nc2ccccc2OC)cc1C	-0.0476	-186.0	100.0*	0	2.9*
O=C(COc1nc2ccccc2nc1N1CCOCC1)N1CCc2ccccc21	0.0154	3.0	-19.1	1.2	1
COc1ccccc1N1CCN(CC(O)COc2ccc3c(c2)CCC3)CC1 (stereo not given)	-6.13*	-34.4	3.8	1	1.3
CCOc1ccc(OCC)c(NC(=O)CN2CCC(NC(=O)c3cccc(F)c3)CC2)c1	-0.396	68.4*	73.8*	0.3	0.3
O=C(CN1C(=O)COc2ccccc21)NCCC1=CCCCC1	-0.278	15.7	80.7*	0.2	0.8
CC1CCN(CC(=O)N2CCCc3c2c(=O)oc2ccc(OCc4ccccc4)cc32)CC1	0.582	89.6*	53.3*	0.5	0.1
CN=C(Nc1cc(Cl)ccc1Cl)SC1CC(=O)N(c2ccc(C(=O)OC)cc2)C1=O (stereo not given)	-0.211	99.9*	91.7*	0.1	0
Cc1ccc(CNC(=O)c2cc3c(-c4ccc(Cl)cc4)nn(C)c3s2)o1	-0.405	63.1*	14.5	0.9	0.4
Cc1cc(C)n(-c2nc3ccccc3c(=O)n2OCc2ccc(Cl)cc2)n1	nt	26.5	97.6*	0	0.7
CCC(=O)c1ccc(OC(=O)c2cccs2)cc1	-0.106	nt	nt	nt	nt
CN(CC(=O)O)Cc1nc2ccccc2[nH]1	0.749	4.6	4.9	1	1
Cc1ccc(-c2nnc(N3CCN(C(=O)CN4C(=O)c5ccccc5C4=O)CC3)c3ccccc23)cc1	0.0413	nt	nt	nt	nt
COC(=O)c1cc(-c2ccccc2)sc1NC(=O)CN1C(=O)c2ccccc2C1=O	-1.63	49.1	11.6	0.9	0.5
COc1ccc(C2C(C(=O)Nc3ccc4c(c3)OCCO4)c3ccccc3C(=O)N2C)cc1 (stereo not given)	-0.119	23.1	29.2	0.7	0.8
